Results filed as inconclusive are left out. Active and inactive are the calls of the source. Unless noted, calls come from the whole dose curve.
Key:
[1] = qHTS assay to identify small molecule agonists of the sonic hedgehog signaling (Shh) pathway (AID 1259368); note: nearly all actives have a fitted effect of over 15% in size; note: potency is the fitted concentration of half-maximal effect;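 for activity change: NIH/3T3-derived 3T3Gli1-Luc cells carrying a stable Gli1-driven firefly luciferase reporter; series mostly up to about 92 µM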
Outline: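 Luminescence was read after 30 min at room temperature with luciferase reagent. Before that, 3T3Gli1-Luc cells (NIH/3T3 clone, stable Gli1-Luc reporter; 2,000/well) were exposed to compounds for 24 hr at 37C, 5% CO2, compounds being added 4 hr post-plating.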

[2] = qHTS assay to identify small molecule antagonists of the sonic hedgehog signaling (Shh) pathway (AID 1259369); note: nearly all actives have a fitted effect of over 45% in size; note: potency is the fitted concentration of half-maximal effect
Outline: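 Antagonist mode: compound added to 3T3 Gli1-Luc cells followed by conditioned-medium stimulation, 24 h at 37 C, 5% CO2. Inhibition taken as loss of Gli1-driven luciferase luminescence.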

[3] = molecular target: Estrogen receptor beta (Homo sapiens) (UniProt Q92731); assay: qHTS assay to identify small molecule agonists of the estrogen receptor beta (ER-beta) signaling pathway (AID 1259377; active = well fitted activation curve with a large enough effect in the signal ratio in the repeat runs, not every such curve was filed as active; the % refers to the signal ratio)
Sequence of Estrogen receptor beta (Homo sapiens) (Q92731 whole entry, looked up): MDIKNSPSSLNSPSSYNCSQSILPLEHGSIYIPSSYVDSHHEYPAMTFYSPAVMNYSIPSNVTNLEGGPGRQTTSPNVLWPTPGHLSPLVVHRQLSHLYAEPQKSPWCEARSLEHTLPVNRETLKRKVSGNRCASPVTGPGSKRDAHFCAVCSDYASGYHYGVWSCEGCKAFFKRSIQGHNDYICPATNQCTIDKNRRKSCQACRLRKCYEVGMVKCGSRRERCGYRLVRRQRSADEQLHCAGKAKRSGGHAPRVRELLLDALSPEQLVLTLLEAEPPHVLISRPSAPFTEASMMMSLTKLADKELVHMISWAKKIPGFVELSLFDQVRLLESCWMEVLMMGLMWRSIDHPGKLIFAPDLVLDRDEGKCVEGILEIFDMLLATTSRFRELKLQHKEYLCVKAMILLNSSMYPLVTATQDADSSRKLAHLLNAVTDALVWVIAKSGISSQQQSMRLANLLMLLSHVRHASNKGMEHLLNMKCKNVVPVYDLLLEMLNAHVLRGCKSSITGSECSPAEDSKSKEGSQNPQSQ
Outline: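 HEK293T ER-beta-UAS-bla; 2% charcoal-stripped FBS; cells pre-incubated 6 hr, compound 16 hr, 37C/5% CO2; LiveBLAzer B/G FRET substrate 2 h RT; fluorescence intensity read.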

[4] = molecular target: Estrogen receptor beta (Homo sapiens) (UniProt Q92731); assay: qHTS assay to identify small molecule antagonists of the estrogen receptor beta (ER-beta) signaling pathway (AID 1259378; active = well fitted inhibition curve with a large enough effect in the signal ratio in the repeat runs, not every such curve was filed as active; the % refers to the signal ratio)
Outline: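 Antagonist mode: compounds added to beta-lactamase reporter HEK293T ER-beta-UAS cells stimulated with E2 (1nM final), 16 hr at 37C. LiveBLAzer B/G FRET substrate, 2 hours room temperature, fluorescence read-out.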

[5] = molecular target: Androgen receptor (Homo sapiens) (UniProt P10275); assay: qHTS assay to identify small molecule agonists of the androgen receptor (AR) signaling pathway in the presence of an antagonist (AID 1259381); note: nearly all actives have a fitted effect of over 15% in size; note: potency is the fitted concentration of half-maximal effect
Sequence of Androgen receptor (Homo sapiens) (P10275 whole entry, looked up): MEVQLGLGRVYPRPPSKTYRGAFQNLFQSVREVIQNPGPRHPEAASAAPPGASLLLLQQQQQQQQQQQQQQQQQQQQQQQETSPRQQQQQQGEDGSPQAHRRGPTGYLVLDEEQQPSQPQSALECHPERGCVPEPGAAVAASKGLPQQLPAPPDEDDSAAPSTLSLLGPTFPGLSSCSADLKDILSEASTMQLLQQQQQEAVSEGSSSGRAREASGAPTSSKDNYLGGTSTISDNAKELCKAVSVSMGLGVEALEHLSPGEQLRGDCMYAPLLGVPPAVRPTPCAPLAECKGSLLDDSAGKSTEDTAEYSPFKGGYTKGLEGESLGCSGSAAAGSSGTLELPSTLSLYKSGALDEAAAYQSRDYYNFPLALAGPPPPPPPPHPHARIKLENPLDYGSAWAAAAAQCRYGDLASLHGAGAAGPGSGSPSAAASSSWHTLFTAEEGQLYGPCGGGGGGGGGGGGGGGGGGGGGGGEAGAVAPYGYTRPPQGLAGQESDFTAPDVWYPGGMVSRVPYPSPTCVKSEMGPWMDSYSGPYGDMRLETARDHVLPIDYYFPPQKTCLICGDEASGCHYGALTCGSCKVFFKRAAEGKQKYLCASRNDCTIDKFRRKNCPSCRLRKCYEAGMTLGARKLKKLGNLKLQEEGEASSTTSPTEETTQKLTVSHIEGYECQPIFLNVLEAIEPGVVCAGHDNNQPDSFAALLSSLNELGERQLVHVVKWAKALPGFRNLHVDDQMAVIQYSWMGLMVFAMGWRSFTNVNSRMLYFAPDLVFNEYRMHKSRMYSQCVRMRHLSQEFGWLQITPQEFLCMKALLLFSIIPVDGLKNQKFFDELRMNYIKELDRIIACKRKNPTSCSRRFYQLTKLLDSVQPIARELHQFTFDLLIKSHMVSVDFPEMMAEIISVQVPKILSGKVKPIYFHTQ
Outline: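 Agonist-mode confirmation run against 3.0 uM final nilutamide: compounds titrated at 15 concentrations onto MDA-kb2 MMTV-luciferase reporter cells. Luminescence measured with ONE-Glo following 16 hr incubation, 37C, 0% CO2.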

[6] = qHTS assay to identify small molecule agonists or antagonists of the thyroid stimulating hormone receptor (TSHR) signaling pathway - wild type cell line counter screen (AID 1259384)
Outline: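 Counter screen in untransfected Hek293: compounds (15-point titration, triplicate) plus phosphodiesterase inhibitor Ro20-1724 added after 18 h plating; 30 min RT. Intracellular cAMP via competitive d2/cryptate immunoassay, 1 h incubation.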

[7] = molecular target: Thyrotropin receptor (Homo sapiens) (UniProt P16473); assay: qHTS assay to identify small molecule antagonists of the thyroid stimulating hormone receptor (TSHR) signaling pathway (AID 1259385); note: nearly all actives have a fitted effect of over 20% in size
Sequence of Thyrotropin receptor (Homo sapiens) (P16473 whole entry, looked up): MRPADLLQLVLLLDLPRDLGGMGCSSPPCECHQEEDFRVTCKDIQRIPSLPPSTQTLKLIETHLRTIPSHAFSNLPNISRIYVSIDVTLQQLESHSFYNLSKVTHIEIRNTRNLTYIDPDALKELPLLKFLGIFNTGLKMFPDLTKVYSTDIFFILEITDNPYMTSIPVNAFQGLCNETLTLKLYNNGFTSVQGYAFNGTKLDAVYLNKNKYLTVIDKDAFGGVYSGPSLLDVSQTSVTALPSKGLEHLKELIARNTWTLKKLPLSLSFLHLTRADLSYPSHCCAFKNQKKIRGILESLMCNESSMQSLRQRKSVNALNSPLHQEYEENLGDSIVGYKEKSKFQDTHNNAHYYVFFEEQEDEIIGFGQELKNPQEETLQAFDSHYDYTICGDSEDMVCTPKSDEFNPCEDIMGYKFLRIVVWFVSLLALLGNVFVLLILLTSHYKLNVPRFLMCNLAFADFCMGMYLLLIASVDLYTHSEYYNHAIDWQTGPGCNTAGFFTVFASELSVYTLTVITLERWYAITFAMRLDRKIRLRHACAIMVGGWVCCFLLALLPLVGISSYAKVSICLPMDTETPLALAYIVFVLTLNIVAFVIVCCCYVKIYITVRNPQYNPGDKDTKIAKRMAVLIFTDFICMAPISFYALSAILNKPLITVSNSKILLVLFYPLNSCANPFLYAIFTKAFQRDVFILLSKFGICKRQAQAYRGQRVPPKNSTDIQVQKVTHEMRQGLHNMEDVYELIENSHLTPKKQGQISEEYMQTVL
Outline: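 Antagonist mode: compound-treated TSHR-expressing HEK293 cells were stimulated with 1.5 ng/mL TSH (final) in presence of Ro20-1724 for 30 min at RT. HTRF cAMP detection after 1 h; each compound tested at 15 concentrations, triplicate.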

[8] = qHTS assay to identify small molecule agonists of the estrogen receptor alpha (ER-alpha) signaling pathway in the presence of an antagonist - cell viability counter screen (AID 1259386; active = well fitted curve in the direction sought with a large enough effect in the repeat runs; an effect the other way counts as inactive or inconclusive; note: series mostly up to about 92 µM; nearly all actives have a fitted effect of over 30% in size)
Outline: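 Compounds tested at 15 concentrations for 22 h at 37C alongside 10.0nM (final) ICI-182,780 antagonist, in VM7Luc4E2 cells grown in phenol red-free, charcoal-stripped medium. Viability read by CellTiter-Fluor fluorescence after 1 h reagent incubation.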

[9] = molecular target: Progesterone receptor (Homo sapiens) (UniProt P06401); assay: qHTS assay to identify small molecule agonists of the progesterone receptor (PR) signaling pathway (AID 1346784); note: nearly all actives have a fitted effect of over 30% in size; note: potency is the fitted concentration of half-maximal effect
Sequence of Progesterone receptor (Homo sapiens) (P06401 whole entry, looked up): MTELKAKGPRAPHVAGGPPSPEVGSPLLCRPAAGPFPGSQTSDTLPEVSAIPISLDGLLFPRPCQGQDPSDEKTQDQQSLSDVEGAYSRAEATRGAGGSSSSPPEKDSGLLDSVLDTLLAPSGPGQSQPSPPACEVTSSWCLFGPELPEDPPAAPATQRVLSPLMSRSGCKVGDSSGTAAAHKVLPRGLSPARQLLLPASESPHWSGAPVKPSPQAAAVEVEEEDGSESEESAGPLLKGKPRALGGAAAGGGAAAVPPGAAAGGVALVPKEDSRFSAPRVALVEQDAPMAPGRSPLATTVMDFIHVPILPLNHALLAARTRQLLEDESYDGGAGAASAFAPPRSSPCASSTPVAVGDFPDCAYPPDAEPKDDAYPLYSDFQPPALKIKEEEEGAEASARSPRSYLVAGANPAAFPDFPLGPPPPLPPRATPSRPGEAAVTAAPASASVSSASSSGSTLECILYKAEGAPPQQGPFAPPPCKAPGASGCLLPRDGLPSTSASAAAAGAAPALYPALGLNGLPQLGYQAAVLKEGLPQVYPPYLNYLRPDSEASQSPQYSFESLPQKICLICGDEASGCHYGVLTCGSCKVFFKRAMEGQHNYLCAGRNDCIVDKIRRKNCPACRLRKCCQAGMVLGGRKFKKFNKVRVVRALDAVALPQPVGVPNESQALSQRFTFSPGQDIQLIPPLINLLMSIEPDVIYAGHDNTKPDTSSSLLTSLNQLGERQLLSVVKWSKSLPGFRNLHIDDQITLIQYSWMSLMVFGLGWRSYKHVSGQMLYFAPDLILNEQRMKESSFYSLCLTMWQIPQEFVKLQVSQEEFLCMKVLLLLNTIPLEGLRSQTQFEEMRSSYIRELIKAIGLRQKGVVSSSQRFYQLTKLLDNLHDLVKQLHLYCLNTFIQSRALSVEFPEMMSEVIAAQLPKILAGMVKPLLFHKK
Outline: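 Beta-lactamase reporter read-out: after 16 hr compound treatment at 37C and a further 2 hr at room temperature with LiveBLAzer B/G FRET substrate, fluorescence was measured in PR-UAS-bla HEK 293T cells grown in 2% charcoal-stripped serum.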

[10] = molecular target: Progesterone receptor (Homo sapiens) (UniProt P06401); assay: qHTS assay to identify small molecule antagonists of the progesterone receptor (PR) signaling pathway (AID 1346795; active = well fitted inhibition curve with a large enough effect in the signal ratio in the repeat runs, not every such curve was filed as active; the % refers to the signal ratio)
Outline: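 Read-out is fluorescence from the LiveBLAzer B/G FRET substrate, cleaved by a UAS-controlled beta-lactamase in PR-UAS-bla HEK293T cells after 16 hr exposure to compound plus 1 nM promegestone (final), followed by 2 hr at room temperature.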

[11] = qHTS assay to identify small molecule antagonists of the progesterone receptor (PR) signaling pathway - cell viability counter screen (AID 1346798; active = well fitted curve in the direction sought with a large enough effect in the repeat runs; an effect the other way counts as inactive or inconclusive;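 note: HEK293T PR-UAS-bla cells stimulated with the agonist R5020; series mostly up to about 92 µM; nearly all actives have a fitted effect of over 50% in size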)
Outline: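 HEK293T PR-UAS-bla, 2% charcoal-stripped FBS; 4 hr pre-plate; cpd + R5020, 16 h 37C; LiveBLAzer read first; then CellTiter-Glo 30 min RT, luminescence.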

[12] = qHTS assay to identify small molecule antagonists of the TGF-beta/Smad signaling pathway - cell viability counter screen (AID 1346824; active = well fitted curve in the direction sought with a large enough effect in the repeat runs; an effect the other way counts as inactive or inconclusive; note: nearly all actives have a fitted effect of over 50% in size)
Outline: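 Cytotoxicity counter-screen run in the same wells as the beta-lactamase Smad reporter read: CellTiter-Glo luminescence after 30 min at room temperature. HEK 293T SBE-bla cells had 5 hr compound exposure at 37 C with TGF-beta1 (0.25 ng/mL stock).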

[13] = qHTS assay to identify small molecule agonists of the TGF-beta/Smad signaling pathway - cell viability counter screen (AID 1346829; active = well fitted curve in the direction sought with a large enough effect in the repeat runs; an effect the other way counts as inactive or inconclusive; note: top concentration of the series differs between compounds; nearly all actives have a fitted effect of over 45% in size)
Outline: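 SBE-bla HEK 293T cells plated overnight, compound exposure 5 hr at 37 C. Viability read in the same wells by CellTiter-Glo luminescence after 30 min at room temperature, following the beta-lactamase read.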

[14] = qHTS assay to identify small molecule agonists of the TGF-beta/Smad signaling pathway (AID 1346859; active = well fitted activation curve with a large enough effect in the signal ratio in the repeat runs, not every such curve was filed as active; the % refers to the signal ratio; note: series mostly up to about 77 µM)
Outline: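 SBE-bla HEK 293T, 4,000 cells/well, plated o/n; cpd in DMSO, 5 hr, 37 C/5% CO2; B/G FRET substrate 2 hr RT; ex 405, em 460/530 nm.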

[15] = qHTS assay to identify small molecule agonists of the androgen receptor (AR) signaling pathway in the presence of an antagonist - cell viability counter screen (AID 1259379; active = well fitted curve in the direction sought with a large enough effect in the repeat runs; an effect the other way counts as inactive or inconclusive; note: nearly all actives have a fitted effect of over 25% in size; note: potency is the fitted concentration of half-maximal effect;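 for activity change, negative = cytotoxicity: MDA-kb2 human breast cancer cells carrying an MMTV luciferase reporter; series mostly up to about 92 µM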)
Outline: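 Cytotoxicity counter-screen run in the same wells as the nilutamide-challenged (3.0 µM final) AR agonist assay in MDA-kb2 cells. Compounds tested at 15 concentrations for 16 h, 37 °C without CO2; CellTiter-Fluor fluorescence read.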

[16] = molecular target: Estrogen receptor (Homo sapiens) (UniProt P03372); assay: qHTS assay to identify small molecule agonists of the estrogen receptor alpha (ER-alpha) signaling pathway in the presence of an antagonist (AID 1259383); note: top concentration of the series differs between compounds; nearly all actives have a fitted effect of over 15% in size
Sequence of Estrogen receptor (Homo sapiens) (P03372 whole entry, looked up): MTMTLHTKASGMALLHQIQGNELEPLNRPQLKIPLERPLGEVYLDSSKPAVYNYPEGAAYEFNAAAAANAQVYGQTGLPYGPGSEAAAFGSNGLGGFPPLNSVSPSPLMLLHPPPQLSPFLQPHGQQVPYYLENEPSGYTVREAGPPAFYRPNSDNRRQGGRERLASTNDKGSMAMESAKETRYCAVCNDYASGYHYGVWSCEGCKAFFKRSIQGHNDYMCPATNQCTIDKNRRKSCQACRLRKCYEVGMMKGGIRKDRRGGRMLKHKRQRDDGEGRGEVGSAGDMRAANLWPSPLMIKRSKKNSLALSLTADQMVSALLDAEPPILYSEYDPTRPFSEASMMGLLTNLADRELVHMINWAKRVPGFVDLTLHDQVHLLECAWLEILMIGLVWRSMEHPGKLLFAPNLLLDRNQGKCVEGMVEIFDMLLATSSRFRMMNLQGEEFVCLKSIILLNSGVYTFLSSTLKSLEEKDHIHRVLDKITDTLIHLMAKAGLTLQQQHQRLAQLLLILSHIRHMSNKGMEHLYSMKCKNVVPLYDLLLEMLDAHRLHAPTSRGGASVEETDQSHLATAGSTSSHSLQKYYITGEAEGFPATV
Outline: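 Agonist-mode confirmation run in the presence of 10.0nM (final) ICI-182,780 antagonist. The reporter was ERE-driven luciferase in VM7Luc4E2 cells, grown in charcoal-stripped serum. Cells were exposed to 15-concentration compound series for 22hr, then ONE-Glo luminescence was read.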

[17] = qHTS assay to identify small molecule agonists of the progesterone receptor (PR) signaling pathway - cell viability counter screen (AID 1346799); note: nearly all actives have a fitted effect of over 45% in size
Outline: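 Luminescence from CellTiter-Glo, added after the beta-lactamase FRET read in the same wells, gave cytotoxicity in PR-UAS-bla HEK293T cells treated with compounds for 16 hr at 37C.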

[18] = molecular target: Thyrotropin-releasing hormone receptor (Homo sapiens) (UniProt P34981); assay: qHTS assay to identify small molecule antagonists of the thyrotropin-releasing hormone receptor (TRHR) signaling pathway (AID 1346877; active = well fitted inhibition curve with a large enough effect in the repeat runs, not every such curve was filed as active; note: series mostly up to about 51 µM)
Sequence of Thyrotropin-releasing hormone receptor (Homo sapiens) (P34981 whole entry, looked up): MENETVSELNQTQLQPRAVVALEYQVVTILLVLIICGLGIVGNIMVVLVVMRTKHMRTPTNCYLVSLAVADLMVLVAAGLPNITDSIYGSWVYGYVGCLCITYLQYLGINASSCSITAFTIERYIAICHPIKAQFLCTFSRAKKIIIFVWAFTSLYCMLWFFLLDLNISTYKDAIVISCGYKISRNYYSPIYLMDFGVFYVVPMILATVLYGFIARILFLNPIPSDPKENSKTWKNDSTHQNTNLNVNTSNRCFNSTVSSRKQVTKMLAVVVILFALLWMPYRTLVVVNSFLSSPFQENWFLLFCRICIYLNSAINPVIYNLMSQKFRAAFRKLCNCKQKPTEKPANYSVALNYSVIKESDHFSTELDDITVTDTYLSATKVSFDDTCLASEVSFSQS
Outline: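 Antagonist mode: after a 5 min room-temperature compound exposure, cells were stimulated with 1 nM (final) TRH. Dye-loaded TRHR-HEK293 cells were used, and calcium-dependent fluorescence was followed for 3 min, with 15-point titrations run in triplicate.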

[19] = qHTS assay to identify small molecule antagonists of the estrogen receptor beta (ER-beta) signaling pathway - cell viability counter screen (AID 1259382; active = well fitted curve in the direction sought with a large enough effect in the repeat runs; an effect the other way counts as inactive or inconclusive;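 note: HEK293T cells carrying ER-beta-UAS-bla reporter stimulated with estradiol; series mostly up to about 92 µM; nearly all actives have a fitted effect of over 55% in size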)
Outline: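 Cytotoxicity was measured in the same wells by CellTiter-Glo luminescence after 30 min at room temperature. Cells were ER-beta-bla HEK293T in charcoal-stripped serum, given compound together with 1 nM E2 and incubated 16 h at 37C.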

[20] = qHTS assay to identify small molecule agonists of the estrogen receptor beta (ER-beta) signaling pathway - cell viability counter screen (AID 1259380; active = well fitted curve in the direction sought with a large enough effect in the repeat runs; an effect the other way counts as inactive or inconclusive; note: nearly all actives have a fitted effect of over 30% in size)
Outline: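 Cell viability counter screen: CellTiter-Glo luminescence (30 min, room temperature) measured in the same wells as the beta-lactamase readout, after 16 hr compound exposure at 37C of ER-beta-bla HEK293T cells in 2% charcoal-stripped FBS medium.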
% is set by controls: 0 for no effect and ±100 for the full control effect.

CCCN(C1CCN(C(=O)C2CCNCC2)CC1)[C@@H]1CCc2ccc(OC)cc2C1
active: Potency [2] 4.33 µM
inactive: Potency [1] | Potency [3] | Potency [4] | Potency [5] | outcome [6] | Potency [7] | Potency [8] | Potency [9] | Potency [10] | Potency [11] | outcome [12] | outcome [13] | outcome [14]

O=C(N[C@@H](Cc1ccccc1)[C@@H](O)C(=O)N1C[C@@H](O)[C@@H](O)C1)c1cc2cc(Cl)ccc2[nH]1
inactive: Potency [1] | Potency [2] | Potency [3] | Potency [15] | Potency [16] | outcome [6] | Potency [7] | Potency [8] | Potency [9] | Potency [11] | Potency [17] | outcome [12] | outcome [13] | outcome [14] | outcome [18]

CCC(=O)O[C@@H]1C[C@H]2CC[C@]1(C)C2(C)C
inactive: Potency [1] | Potency [2] | Potency [3] | Potency [4] | Potency [15] | Potency [19] | Potency [8] | Potency [9] | Potency [10] | Potency [11] | Potency [17] | outcome [13] | outcome [14] | outcome [18]

CCCCCCCCC(=O)OCC(C)OC(=O)CCCCCCCC (stereo not given)
inactive: Potency [1] | Potency [2] | Potency [3] | Potency [4] | Potency [20] | outcome [6] | Potency [7] | Potency [8] | Potency [9] | Potency [10] | Potency [11] | Potency [17] | outcome [12] | outcome [13] | outcome [14] | outcome [18]

C=Cc1ccc(C=C)cc1
inactive: Potency [1] | Potency [2] | Potency [4] | Potency [15] | Potency [20] | Potency [19] | Potency [16] | outcome [6] | Potency [8] | Potency [9] | Potency [11] | Potency [17] | outcome [12] | outcome [13] | outcome [14] | outcome [18]

CC(C)=CCC/C(C)=C/C=N/O
inactive: Potency [1] | Potency [2] | Potency [3] | Potency [4] | Potency [20] | Potency [16] | outcome [6] | Potency [7] | Potency [8] | Potency [9] | outcome [12] | outcome [13] | outcome [14] | outcome [18]

CC1=CC(=C(c2ccc(N)cc2)c2ccc(N)cc2)C=CC1=N
inactive: activity change [1] -2.79% [at 8.39 µM, active compounds read high] | activity change, negative = inhibition [2] -22.7% [at 8.39 µM] | activation [3] -6.24% [at 8.39 µM] | activation [16] 0.281% [at 8.39 µM] | cAMP activity change [6] -1.93% [at 8.39 µM] | activity change, negative = inhibition [7] 0.722% [at 8.39 µM] | activity change, negative = inhibition [10] 5.6% [at 8.39 µM] | activity change, negative = cytotoxicity [11] 5.81% [at 8.39 µM] | activity change, negative = cytotoxicity [17] 0% [at 8.39 µM] | viability change, negative = cytotoxic [12] 12% [at 6.97 µM] | activity change, negative = cytotoxicity [13] 4.82% [at 6.97 µM] | activation [14] 8.28% [at 6.97 µM]
active: Potency [15] 3.1 µM | Potency [9] 0.39 µM

CCCCCCCCS
inactive: Potency [1] | Potency [2] | Potency [3] | Potency [4] | Potency [20] | Potency [19] | Potency [16] | Potency [8] | Potency [9] | Potency [10] | Potency [11] | Potency [17] | outcome [12] | outcome [13] | outcome [14]

CCC(=O)O[C@]1(C(=O)COC)[C@@H](C)C[C@H]2[C@@H]3CCC4=CC(=O)C=C[C@]4(C)C3(F)[C@@H](O)C[C@@]21C (stereo not given in full)
active: Potency [1] 13.3 µM | Potency [5] 0.006 µM | Potency [9] 0.376 µM
inactive: Potency [2] | Potency [3] | Potency [15] | Potency [20] | Potency [19] | outcome [6] | Potency [8] | Potency [10] | Potency [11] | outcome [12] | outcome [13] | outcome [14]

C=C[Si]1(C)O[Si](C)(C=C)O[Si](C)(C=C)O[Si](C)(C=C)O1 (stereo not given)
inactive: Potency [1] | Potency [4] | Potency [15] | Potency [20] | Potency [19] | outcome [6] | Potency [7] | Potency [8] | Potency [9] | Potency [10] | Potency [11] | Potency [17] | outcome [12] | outcome [13] | outcome [14] | outcome [18]
active: Potency [2] 30.6 µM

C/C=C1\[C@H]2C=C(C)C[C@]1(N)c1ccc(=O)[nH]c1C2
inactive: Potency [1] | Potency [2] | Potency [3] | Potency [4] | Potency [20] | Potency [19] | outcome [6] | Potency [7] | Potency [8] | Potency [9] | Potency [10] | Potency [11] | Potency [17] | outcome [12] | outcome [13] | outcome [14] | outcome [18]

COC(=O)c1cc(Cl)ccc1[N+](=O)[O-]
inactive: Potency [1] | Potency [2] | Potency [4] | Potency [15] | Potency [20] | Potency [19] | Potency [16] | outcome [6] | Potency [7] | Potency [8] | Potency [9] | Potency [11] | Potency [17] | outcome [12] | outcome [13] | outcome [14] | outcome [18]

O=C(OCCOCCOCCOC(=O)c1ccccc1)c1ccccc1
inactive: Potency [1] | Potency [2] | Potency [4] | Potency [15] | Potency [19] | Potency [16] | outcome [6] | Potency [8] | Potency [9] | Potency [10] | Potency [11] | Potency [17] | outcome [12] | outcome [13] | outcome [14] | outcome [18]

— PubChem BioAssay (Tox21)
